Test [1] in a line: compounds binding Alexa647 anti-His antibody – biochemical, small-molecule microarray, 635 nm fluorescence, artefact control for SMM control protein annotation, primary screen (AID 1128).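 Also: score merges feature fluorescence with signal-to-noise for each printed compound spot.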 To be noted: higher = more signal.
The test system of test [2] is Human papillomavirus type 1a E7 protein (residues 1-88). Kind of test: HPV1a E7 small-molecule binders, primary screen, biochemical, small-molecule microarray, residues 1-88, 635 nm (AID 1129). To be noted: small-molecule microarray binding, fluorescence 635 nm; higher = more signal.
Test [3] has as its target Focal adhesion kinase 1 (Homo sapiens) (UniProt Q05397). Kind of test: PTK2 protein binding on printed compound slides – biochemical, small-molecule microarray, 635/667 nm fluorescence, BSA, DTT, primary screen (AID 1130).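 Also: composite of spot emission at 667 nm and signal to noise over triplicate slides.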 To be noted: 635 nm fluorescence, higher = more signal.
In test [4] the test system is Fibrinogen (Alexa647-labelled). Kind of test: Alexa647-fibrinogen binding to printed small molecules – biochemical, small-molecule microarray, 635/667 nm fluorescence, artefact control for SMM control-protein annotation, profiling panel (AID 1131).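 Also: z-score merges 667 nm fluorescence with per-spot signal-to-noise over triplicate slides.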 The conditions noted are these: fibrinogen-A647 binding fluorescence, higher = more signal.
For test [5], the target named is Follistatin (Homo sapiens) (UniProt P19883). Nature of the test: FST protein binding to printed compounds – biochemical, small-molecule microarray, 635/667 nm fluorescence, primary screen (AID 1132). To be noted: 635 nm fluorescence, higher = more signal.
The target in test [6] is Fibroblast growth factor 2 (Homo sapiens) (UniProt P09038). Kind of test: basic fibroblast growth factor binding to printed compounds – biochemical, small-molecule microarray, 635/667 nm fluorescence, primary screen (AID 1133). The conditions noted are these: FGF2, fluorescence 635/667, higher = more signal.
Test [7] can be described thus: JC-1 mitochondrial potential readout, lung cancer cells – cell-based, A549, JC-1 fluorescence, basal, 24 h, 100 nL, profiling panel (AID 1138).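 Also: A549 lung adenocarcinoma cells under basal conditions with no added stimulus; test concentration not given here.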 The conditions noted are these: higher = more signal.
For the next test, the system named is Lefty1. Nature of the test: Lefty1 protein binding to printed compounds – biochemical, small-molecule microarray, 635/667 nm fluorescence, primary screen (AID 1139). The conditions noted are these: fluorescence 635/667, higher = more signal.
Test [8] has as its system wheat germ agglutinin (Triticum aestivum), Alexa647-labelled. Kind of test: Alexa647-WGA lectin binding to printed small molecules – biochemical, small-molecule microarray, 635/667 nm fluorescence, artefact control for SMM control-protein annotation, profiling panel (AID 1140).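 Also: score merges 667 nm feature emission with signal to noise over triplicate slides.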 The conditions noted are these: WGA-A647 binding, 635 nm fluorescence, higher = more signal.
Test [9] deals with Luciferin 4-monooxygenase (Photinus pyralis) (UniProt P08659). Nature of the test: inhibition of purified Photinus pyralis luciferase – biochemical, luminescence, purified enzyme, 2006 set, primary screen (AID 1141).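 Also: cell-free assay with purified firefly luciferase at 100 ng per well in PBS; test concentration not given here.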 The conditions noted are these: purified firefly luciferase, SteadyGlo luminescence, 30 min; higher = more signal, called active from +8 up or from −8 down.
The test system of test [10] is Wnt5a (protein binding on small-molecule microarray). Nature of the test: small molecules binding Wnt5a protein – biophysical, small-molecule microarray, 635/667 nm fluorescence, primary screen (AID 1142).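 Also: fluorescence read at 667 nm with signal to noise per printed feature.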 The conditions noted are these: 635 nm fluorescence, higher = more signal.
Test [11] is described as follows: ATP-based viability of Huh7 replicon cells – cell-based, CellTiter-Glo luminescence, basal, 48 h, cytotoxicity control for HCV replication inhibitor project, primary screen (AID 1143).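 Also: Huh7 hepatoma cells carrying a hepatitis C replication reporter with no stimulus; test concentration not given here.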 To be noted: higher = more signal, called active from +8 up or from −8 down.
Test [12] is described as follows: Pseudomonas biofilm growth suppression – PAO1 strain, BacTiter-Glo luminescence, LB-PBS, primary screen (AID 1144). The conditions noted are these: P. aeruginosa PAO1 biofilm, 12 h, higher = more signal.
Test [13] can be described thus: basal CRE-LacZ reporter activity in PC12 – cell-based, unstimulated, primary screen (AID 1145). To be noted: no forskolin, luminescence, 4.5 h, higher = more signal, called active from +8 up or from −8 down.
Test [14] in a line: forskolin-driven CRE-LacZ activity in PC12 – cell-based, CRE-LacZ reporter, forskolin-stimulated, primary screen (AID 1146).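 Also: PC12 cells with 6xCRE LacZ reporter stimulated by forskolin 10 µM; beta-galactosidase reporter signal reflecting CREB driven transcription.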 To be noted: luminescence, 4.5 h, higher = more signal, called active from +8 up or from −8 down.
The target of test [15] is Streptavidin (Streptomyces avidinii) (UniProt P22629). Kind of test: compounds binding control protein streptavidin – biophysical, small-molecule microarray, 635/667 nm fluorescence, artefact control for SMM compound annotation, primary screen (AID 1147).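 Also: signal reflects streptavidin binding to arrayed compounds as a control protein.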 The conditions noted are these: higher = more signal.
Test [16] in a line: probe aInhba binding on compound microarray – biochemical, small-molecule microarray, 635/667 nm fluorescence, primary screen (AID 1148).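 Also: score merges 667nm spot fluorescence with signal-to-noise for antibody binding to printed compounds.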 To be noted: higher = more signal.
The target in test [17] is Torsin-1A (Homo sapiens) (UniProt O14656). Kind of test: TOR1A wild-type binding on microarray – cell lysate, small-molecule microarray, lysate, 635/667 nm, primary screen (AID 1149). To be noted: COS7 hTOR1A-WT lysate, 635 nm fluorescence, higher = more signal.
The target is the same in test [18]. Nature of the test: torsin A mutant lysate binding on microarrays – cell lysate, small-molecule microarray, COS7 lysate, 635/667 nm fluorescence, primary screen (AID 1150).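 Also: score pools 667 nm emission and signal to noise measuring lysate protein binding.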 To be noted: COS7 hTOR1A mutant lysate, 635 nm fluorescence, higher = more signal.
In test [19] the test system is Sonic hedgehog protein (Shh). Kind of test: Sonic hedgehog microarray binding compounds – biochemical, small-molecule microarray, 635/667 nm fluorescence, primary screen (AID 1151).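 Also: Shh protein binding to compounds spotted on small-molecule microarray slides; score combines spot fluorescence intensity with signal-to-noise across triplicate slides.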 To be noted: 635 nm fluorescence, higher = more signal.

Calls of active or inactive are those of the source. Unless noted, no rule for the calls is given here.

For five compounds, composite z-score and z-score results are on record in PubChem BioAssay.

Sequence of Luciferin 4-monooxygenase (Photinus pyralis) (P08659 whole entry, looked up): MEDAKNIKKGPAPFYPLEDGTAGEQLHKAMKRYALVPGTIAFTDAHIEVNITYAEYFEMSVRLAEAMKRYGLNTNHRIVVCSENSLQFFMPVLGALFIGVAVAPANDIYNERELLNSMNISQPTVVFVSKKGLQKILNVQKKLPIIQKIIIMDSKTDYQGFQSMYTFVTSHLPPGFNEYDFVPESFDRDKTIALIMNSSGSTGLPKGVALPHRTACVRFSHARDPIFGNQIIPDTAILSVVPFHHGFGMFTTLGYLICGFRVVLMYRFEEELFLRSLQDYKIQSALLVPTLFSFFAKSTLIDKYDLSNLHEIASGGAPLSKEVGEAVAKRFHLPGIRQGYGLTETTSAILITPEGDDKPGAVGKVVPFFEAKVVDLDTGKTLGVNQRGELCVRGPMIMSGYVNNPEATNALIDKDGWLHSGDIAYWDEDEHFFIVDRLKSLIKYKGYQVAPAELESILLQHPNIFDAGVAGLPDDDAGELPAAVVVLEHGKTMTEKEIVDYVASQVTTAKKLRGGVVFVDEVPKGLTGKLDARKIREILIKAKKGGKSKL
Sequence of Follistatin (Homo sapiens) (P19883 whole entry, looked up): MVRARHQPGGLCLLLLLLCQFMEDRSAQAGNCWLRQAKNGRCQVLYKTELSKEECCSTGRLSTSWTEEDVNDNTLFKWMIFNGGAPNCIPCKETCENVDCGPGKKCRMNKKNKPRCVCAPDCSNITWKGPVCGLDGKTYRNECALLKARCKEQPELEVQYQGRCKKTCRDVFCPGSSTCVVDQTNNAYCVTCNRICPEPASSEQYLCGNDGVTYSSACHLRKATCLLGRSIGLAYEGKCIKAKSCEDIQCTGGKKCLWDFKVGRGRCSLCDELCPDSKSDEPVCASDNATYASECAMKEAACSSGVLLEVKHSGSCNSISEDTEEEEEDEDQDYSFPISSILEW
Sequence of Fibroblast growth factor 2 (Homo sapiens) (P09038 whole entry, looked up): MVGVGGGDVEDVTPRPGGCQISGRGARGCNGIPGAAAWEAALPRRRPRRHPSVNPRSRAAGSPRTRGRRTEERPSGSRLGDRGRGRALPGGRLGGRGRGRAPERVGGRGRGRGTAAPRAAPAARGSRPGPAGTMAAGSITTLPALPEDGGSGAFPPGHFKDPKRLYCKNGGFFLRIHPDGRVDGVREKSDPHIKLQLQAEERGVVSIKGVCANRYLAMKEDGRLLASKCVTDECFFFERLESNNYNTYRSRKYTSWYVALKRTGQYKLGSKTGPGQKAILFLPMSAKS
Sequence of Streptavidin (Streptomyces avidinii) (P22629 whole entry, looked up): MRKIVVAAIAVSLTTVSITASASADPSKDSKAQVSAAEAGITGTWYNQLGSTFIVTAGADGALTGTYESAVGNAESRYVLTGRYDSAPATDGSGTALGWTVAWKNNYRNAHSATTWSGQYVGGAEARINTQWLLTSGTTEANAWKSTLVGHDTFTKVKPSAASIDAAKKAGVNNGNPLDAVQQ
Sequence of Focal adhesion kinase 1 (Homo sapiens) (Q05397 whole entry, looked up): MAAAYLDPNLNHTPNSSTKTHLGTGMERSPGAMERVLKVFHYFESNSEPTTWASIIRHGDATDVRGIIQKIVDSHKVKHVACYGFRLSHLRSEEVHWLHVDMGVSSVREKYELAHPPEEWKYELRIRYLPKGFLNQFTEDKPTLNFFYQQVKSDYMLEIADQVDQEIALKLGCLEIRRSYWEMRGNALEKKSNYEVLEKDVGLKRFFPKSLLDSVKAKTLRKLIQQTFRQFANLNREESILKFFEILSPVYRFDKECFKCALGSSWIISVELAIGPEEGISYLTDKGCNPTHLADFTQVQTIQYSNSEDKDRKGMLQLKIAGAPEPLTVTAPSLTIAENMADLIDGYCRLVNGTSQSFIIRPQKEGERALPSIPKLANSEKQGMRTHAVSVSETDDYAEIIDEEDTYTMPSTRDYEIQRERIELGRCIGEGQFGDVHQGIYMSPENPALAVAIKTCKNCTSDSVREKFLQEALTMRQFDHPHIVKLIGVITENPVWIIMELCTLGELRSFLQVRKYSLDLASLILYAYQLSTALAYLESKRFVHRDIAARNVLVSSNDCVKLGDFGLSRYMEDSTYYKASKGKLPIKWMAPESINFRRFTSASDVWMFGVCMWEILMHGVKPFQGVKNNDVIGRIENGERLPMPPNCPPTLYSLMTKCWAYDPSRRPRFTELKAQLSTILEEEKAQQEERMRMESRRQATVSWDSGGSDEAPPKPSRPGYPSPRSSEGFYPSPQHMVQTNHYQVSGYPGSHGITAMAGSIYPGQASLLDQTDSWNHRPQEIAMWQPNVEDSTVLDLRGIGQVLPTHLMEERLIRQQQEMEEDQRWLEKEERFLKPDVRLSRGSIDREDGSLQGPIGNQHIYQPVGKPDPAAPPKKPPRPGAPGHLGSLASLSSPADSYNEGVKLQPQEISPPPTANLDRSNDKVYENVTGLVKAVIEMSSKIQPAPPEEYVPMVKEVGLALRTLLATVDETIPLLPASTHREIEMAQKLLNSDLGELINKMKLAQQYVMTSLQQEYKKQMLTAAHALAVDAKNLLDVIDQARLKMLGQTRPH
Sequence of Torsin-1A (Homo sapiens) (O14656 whole entry, looked up): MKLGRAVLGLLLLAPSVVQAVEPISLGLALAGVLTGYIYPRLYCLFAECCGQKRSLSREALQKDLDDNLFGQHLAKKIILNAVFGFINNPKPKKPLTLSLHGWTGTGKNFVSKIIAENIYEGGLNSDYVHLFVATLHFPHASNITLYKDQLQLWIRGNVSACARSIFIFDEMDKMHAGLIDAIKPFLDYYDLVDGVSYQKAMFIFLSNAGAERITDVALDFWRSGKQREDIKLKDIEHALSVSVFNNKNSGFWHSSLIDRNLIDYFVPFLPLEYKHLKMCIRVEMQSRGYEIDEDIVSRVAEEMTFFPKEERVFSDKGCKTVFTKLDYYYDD

On to `CCOC(=O)[C@H](CC(C)C)NC(=O)CCC1CC(OC(=O)NCCc2ccc(F)cc2)CC2(CCCC(COC(=O)NCCc3ccc(Cl)cc3)O2)O1` (stereo not given in full), for which the composite z-score was 0.704 in test [1]; 0.596 in test [2]; 0.688 in test [3]; 0.75 in test [4]; 0.692 in test [5]; 0.84 in [6]. Further, the composite z-score is 1.34 with Lefty1; 0.61 in test [8]; 0.555 in test [10]; 0.645 in test [15]; -0.125 in test [16]; 0.601 in the test with Torsin-1A (Homo sapiens) [17]. Moreover, the figures for the composite z-score (in the test with Torsin-1A (Homo sapiens) [18]; in [19]) were 0.385 and 1.62, respectively. Further, the z-score is -0.156 in [7]; 0.442 (inactive) in test [9]; -1.54 (inactive) in test [11]; -0.204 (inactive) in [12]; 1.75 (inactive) in test [13]; 0.214 (inactive) in test [14].

As for `CO[C@@H]1COC(=O)CC=C[C@H](C)[C@H](OC)COC(=O)[C@H](C)NC(=O)CC=C[C@H]1C`, the composite z-score was -0.347 in test [1]; -1.35 in test [2]; -0.289 in test [3]; -0.394 in [4]; 1.41 in [5]; 0.628 in [6]. Moreover, the composite z-score was 1.64 in the test with Lefty1; -0.54 in test [8]; -0.0631 in test [10]; -0.369 in test [15]; -0.133 in test [16]; 1.57 with Torsin-1A (Homo sapiens) [17]. Besides, the figures for the composite z-score (with Torsin-1A (Homo sapiens) [18]; in test [19]) were 0.63 and 2.09, respectively. Moreover, the z-score in [7] is 0.239; in test [9] it was -0.304 (inactive); in test [11], -0.0558 (inactive); in test [12] it was 0.938 (inactive); in test [13] it was 0.159 (inactive); in [14] it was -0.463 (inactive).

On to `COC(=O)CC=C[C@@H](C)[C@@H](C=NO[C@H](C)c1cn([C@H](CO)Cc2ccccc2)nn1)OC`, for which the composite z-score in test [1] was 3.43; in test [2] it was 0.544; in test [3], -0.144; in test [4], 0.236; in test [5], 0.517; in test [6], 0.827. Also, the composite z-score is 0.71 in the test on Lefty1; 0.268 in test [8]; 0.247 in test [10]; 0.21 in [15]; -0.128 in [16]; 1.09 with Torsin-1A (Homo sapiens) [17]. For the same compound, the figures for the composite z-score (in the test with Torsin-1A (Homo sapiens) [18]; in test [19]) were 1.78 and 1.08, respectively. The z-score is -0.826 in [7]; -0.165 (inactive) in test [9]; -0.742 (inactive) in test [11]; 0.226 (inactive) in test [12]; 0.359 (inactive) in test [13]; 0.303 (inactive) in [14].

With `O=C1[C@H]2[C@H]3[C@H](O)[C@H](O)CC(=NOCc4ccccc4)[C@@H]3CC[C@H]2C(=O)N1Cc1ccc2c(c1)OCO2`, the composite z-score in test [1] is 0.0116; in test [2] it was 0.316; in test [3], 0.928; in test [4], 0.866; in test [5], 1.23; in [6], 0.319. For the same compound, the composite z-score with Lefty1 is 0.268; in test [8], 0.261; in test [10] it was 0.0098; in test [15], 0.193; in [16] it was -0.101; with Torsin-1A (Homo sapiens) [17] it was 0.537. The composite z-score in the test with Torsin-1A (Homo sapiens) [18] is -0.0537; in test [19], 0.643. In addition, the z-score is -0.368 in test [7]; 0.729 (inactive) in test [9]; 0.445 (inactive) in [11]; -0.312 (inactive) in test [12]; 0.0664 (inactive) in [13]; -0.174 (inactive) in [14].

As to `O=C1C=C[C@@H](O)[C@@H]2[C@@H]3C(=O)N(C[C@@H]4CCCO4)C(=O)[C@@H]3CC[C@@H]12`, the composite z-score in test [1] was found to be 0.518; in test [2], 0.686; in [3], 0.18; in test [4] it was 0.418; in test [5], 0.23; in [6], 0.535. The composite z-score was 0.756 in the test with Lefty1; 0.221 in [8]; -0.142 in test [10]; -0.029 in [15]; -0.0424 in test [16]; 0.294 with Torsin-1A (Homo sapiens) [17]. Further, the composite z-score with Torsin-1A (Homo sapiens) [18] was 0.462; in test [19] it was 0.159. For the same compound, the z-score in [7] was -0.117; in [9], -0.0563 (inactive); in test [11], -0.228 (inactive); in test [12] it was 0.477 (inactive); in test [13], -0.295 (inactive); in test [14], -0.593 (inactive).
